Inconclusive results are not listed. Where a call stands in place of a potency, no number is given. Active and inactive are the calls of the source. Calls come from the whole dose curve; as a rule, active = well fitted inhibition curve with a large enough effect; inconclusive = small, poorly fitted or top-dose-only effect; inactive = flat fitted curve, though single readings scatter.
Assays:
Experiment in all cases: qHTS profiling for inhibitors of Plasmodium falciparum proliferation (AID 504749); note: nearly all actives have a fitted effect of over 60% in size
Conditions in all cases: P. falciparum in erythrocytes, SYBR Green DNA, 72 h; series mostly up to 28.7 µM
[1] = test system: DFO2036
In short: (§1)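 SYBR Green fluorescence (ex 485 nm, em 535 nm) reports parasite DNA after 72 h compound exposure of infected red cells at 0.3% parasitemia, 2.5% hematocrit; signal normalized to 0.29 uM artemisinin and vehicle wells.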

[2] = test system: DIV14
In short: as §1

[3] = test system: DIV30
In short: as §1

[4] = test system: Dd2
In short: as §1

[5] = test system: ECU
In short: as §1

[6] = test system: FAB9
In short: as §1

[7] = test system: GB4
In short: as §1

[8] = test system: HB3
In short: as §1

[9] = test system: ICS
In short: as §1

[10] = test system: JCK
In short: as §1

[11] = test system: N140
In short: as §1

[12] = test system: P93_24
In short: as §1

[13] = test system: P94_40
In short: as §1

[14] = test system: PAD
In short: as §1

[15] = test system: PC15
In short: as §1

[16] = test system: PC26
In short: as §1

[17] = test system: PC49
In short: as §1

[18] = test system: SC27B
In short: as §1

[19] = test system: TAB109
In short: as §1

[20] = test system: DIV17
In short: as §1
Potency is the fitted concentration of half-maximal effect.

SMILES	Potency [1]	Potency [2]	Potency [3]	Potency [4]	Potency [5]	Potency [6]	Potency [7]	Potency [8]	Potency [9]	Potency [10]	Potency [11]	Potency [12]	Potency [13]	Potency [14]	Potency [15]	Potency [16]	Potency [17]	Potency [18]	Potency [19]	Potency [20]
OC[C@H]1O[C@@H]2O[C@H]3[C@H](O)[C@@H](O)[C@@H](O[C@H]4[C@H](O)[C@@H](O)[C@@H](O[C@H]5[C@H](O)[C@@H](O)[C@@H](O[C@H]6[C@H](O)[C@@H](O)[C@@H](O[C@H]7[C@H](O)[C@@H](O)[C@@H](O[C@H]8[C@H](O)[C@@H](O)[C@@H](O[C@H]1[C@H](O)[C@H]2O)O[C@@H]8CO)O[C@@H]7CO)O[C@@H]6CO)O[C@@H]5CO)O[C@@H]4CO)O[C@@H]3CO	inactive	inactive	inactive	inactive	inactive	inactive	inactive	inactive	inactive	inactive	inactive	inactive	inactive	inactive	inactive	inactive	inactive	inactive	inactive	
CCNC(=O)NCc1cccc(Cl)c1	inactive	inactive	inactive	inactive	inactive	inactive	inactive	inactive		inactive	inactive	inactive	inactive	inactive	inactive	inactive	inactive	inactive	inactive	
O=[N+]([O-])c1cccc(S(=O)(=O)NCCNS(=O)(=O)c2cccc([N+](=O)[O-])c2)c1	inactive		inactive	inactive		inactive		inactive		inactive	inactive	inactive	inactive				inactive	inactive		
COc1cc(NS(=O)(=O)c2ccc(N)cc2)ncn1	inactive	inactive	inactive	inactive	inactive	inactive	inactive	inactive	inactive	inactive	inactive	inactive	inactive	inactive	inactive	inactive	inactive	inactive	inactive	
CCCCC(CC)COC(=O)c1ccc(N(C)C)cc1 (centres undefined)	inactive		inactive	inactive	inactive	inactive	inactive	inactive	inactive	inactive	inactive	inactive	inactive	inactive	inactive	inactive	inactive	inactive	inactive	inactive
O=C(Nc1ccc([N+](=O)[O-])cc1)Nc1ccc([N+](=O)[O-])cc1	inactive		inactive		inactive	inactive	inactive		2 µM (active)	inactive	inactive	inactive	inactive	inactive	inactive	inactive	inactive	inactive	inactive	inactive
Cc1cc(-c2ccccc2)nnc1NCCN1CCOCC1	inactive					inactive	inactive	inactive		inactive	inactive	inactive	inactive			inactive	inactive	inactive		8.49 µM (active)
OCCOCCN1CCN(C2=Nc3ccccc3Sc3ccccc32)CC1	inactive		inactive		inactive	inactive	inactive	inactive		inactive	inactive	inactive	inactive	inactive	inactive		inactive	inactive	inactive	inactive
O=C(c1ccc(F)cc1)C1CCN(CCn2c(=S)[nH]c3ccccc3c2=O)CC1	5.62 µM (active)		12 µM (active)	11.2 µM (active)	4.47 µM (active)		12 µM (active)	11.2 µM (active)	5.01 µM (active)	11.2 µM (active)	5.01 µM (active)	3.98 µM (active)	3.16 µM (active)	8.91 µM (active)		8.49 µM (active)	11.2 µM (active)	3.16 µM (active)	4.47 µM (active)	13.5 µM (active)
Cn1c(=O)c2[nH]c(Br)nc2n(C)c1=O		inactive	inactive	inactive	inactive	inactive	inactive	inactive	inactive	inactive	inactive	inactive		inactive	inactive	inactive	inactive	inactive		inactive
CN1CCc2cccc3c2[C@H]1Cc1ccc(O)c(O)c1-3		7.57 µM (active)		inactive			7.57 µM (active)	11.2 µM (active)	2.82 µM (active)		10 µM (active)	7.94 µM (active)	3.98 µM (active)	11.2 µM (active)	8.91 µM (active)	15.1 µM (active)			8.91 µM (active)	7.57 µM (active)
Oc1c(Cl)cc(Cl)c(Cl)c1Cc1c(O)c(Cl)cc(Cl)c1Cl		10.7 µM (active)	13.5 µM (active)	12.6 µM (active)	12.6 µM (active)	inactive	15.1 µM (active)		7.08 µM (active)			8.91 µM (active)					8.91 µM (active)	10 µM (active)	11.2 µM (active)	12 µM (active)
CN1CCN(c2c(F)cc3c(=O)c(C(=O)O)cn4c3c2SCC4)CC1		inactive	inactive	10 µM (active)		inactive	inactive	inactive		inactive					inactive	inactive	inactive	inactive		inactive
O=C(O)CCc1nc2ccccc2[nH]1				0.0007 µM (active)				0.0089 µM (active)	inactive						inactive		0.01 µM (active)		inactive	
CCN(CC)CCOc1ccc2c(c1)C(=O)c1cc(OCCN(CC)CC)ccc1-2		13.5 µM (active)		12.6 µM (active)	8.91 µM (active)		12 µM (active)	11.2 µM (active)				11.2 µM (active)				9.53 µM (active)			5.01 µM (active)	9.53 µM (active)
CC(=O)O[C@]1(C(C)=O)CC[C@H]2[C@@H]3C=C(Cl)C4=CC(=O)CC[C@]4(C)[C@H]3CC[C@@]21C						inactive			10 µM (active)	inactive		11.2 µM (active)	11.2 µM (active)			13.5 µM (active)	inactive	8.91 µM (active)		
CC(C)(Cc1c[nH]c2ccccc12)NCC(O)COc1ccccc1C#N (centres undefined)		8.49 µM (active)		12.6 µM (active)		inactive	9.53 µM (active)		11.2 µM (active)	inactive			11.2 µM (active)			inactive	inactive		10 µM (active)	9.53 µM (active)
CN1CCN(c2cc3c(cc2F)c(=O)c(C(=O)O)cn3-c2ccc(F)cc2)CC1		inactive	inactive		inactive	inactive		inactive		inactive				inactive	inactive	inactive	inactive	inactive		inactive
CNCCCCOc1ccccc1Cc1ccccc1		3.79 µM (active)		2.51 µM (active)		inactive	1.69 µM (active)	inactive	11.2 µM (active)								5.01 µM (active)		4.47 µM (active)	1.9 µM (active)

SMILES	Potency [1]	Potency [2]	Potency [3]	Potency [4]	Potency [5]	Potency [6]	Potency [7]	Potency [8]	Potency [9]	Potency [10]	Potency [11]	Potency [12]	Potency [13]	Potency [14]	Potency [15]	Potency [16]	Potency [17]	Potency [18]	Potency [19]	Potency [20]
CN1CCC(OC(c2ccccc2)c2ccccc2)CC1				3.98 µM (active)	inactive	inactive		inactive		inactive				inactive				inactive		
NCCNc1cccc2ccccc12			inactive		inactive	inactive		inactive		inactive	inactive		inactive	inactive	inactive	inactive	inactive		inactive	15.1 µM (active)
CC(C)[N+](C)(C)CC(O)COc1cccc2ccccc12 (centres undefined)		inactive	inactive			7.94 µM (active)				inactive	inactive			inactive	inactive	inactive	inactive	inactive		
CN(CCCN1c2ccccc2CCc2ccccc21)CC(=O)c1ccc(Cl)cc1		4.26 µM (active)		7.08 µM (active)	10 µM (active)	inactive		12.6 µM (active)	2 µM (active)		7.94 µM (active)	11.2 µM (active)	8.91 µM (active)	12.6 µM (active)	10 µM (active)			10 µM (active)	7.94 µM (active)	4.78 µM (active)
CN(C)CCN1C(=O)c2ccccc2N(C)c2ccccc21				11.2 µM (active)	inactive	inactive	9.53 µM (active)	inactive	inactive	inactive				inactive	inactive					
Oc1ccc(Cl)cc1Cc1cc(Cl)ccc1O	inactive			inactive		inactive		inactive			11.2 µM (active)	inactive					inactive			
CC(C)=CCOc1ccc(/C=C/C(=O)c2ccc(OCC=C(C)C)cc2OCC(=O)O)cc1	inactive			inactive	inactive	inactive		inactive		inactive	inactive	inactive	inactive	inactive	inactive		inactive	inactive	inactive	
O=S(c1cc(Cl)cc(Cl)c1O)c1cc(Cl)cc(Cl)c1O						0.0224 µM (active)		0.0032 µM (active)	inactive						inactive		0.398 µM (active)			
CCN(CC)CCOc1ccccc1C(=O)CCc1ccccc1		6.75 µM (active)		4.47 µM (active)	inactive	inactive		inactive		inactive				inactive			inactive			7.57 µM (active)
Cc1cc2c(OCC(CNC(C)(C)C)OC(=O)c3ccccc3)cccc2[nH]1 (centres undefined)			inactive	3.98 µM (active)	inactive	inactive	10.7 µM (active)		8.91 µM (active)	inactive				inactive	inactive	inactive	inactive	inactive		
CC[N+](C)(CC)CCOC(=O)C(O)(c1ccccc1)C1CCCCC1 (centres undefined)		inactive	inactive		inactive	inactive				inactive	inactive		inactive	inactive	inactive	inactive	inactive	inactive	inactive	
NC1CCN(c2nc3c(cc2F)c(=O)c(C(=O)O)cn3-c2ccc(F)cc2F)C1 (centres undefined)		inactive	inactive			inactive				inactive				inactive	inactive	inactive		inactive		inactive
CN1CCN(C2=Nc3ccccc3Sc3ccc(Cl)cc32)CC1	inactive				inactive	inactive		inactive	11.2 µM (active)	inactive					inactive		inactive			
CC1CCc2c(N3CCC(O)CC3)c(F)cc3c(=O)c(C(=O)O)cn1c23 (centres undefined)			inactive	inactive	inactive	inactive		inactive		inactive				inactive	inactive	inactive	inactive			inactive
COc1ccc(C(=O)c2ccccc2)c(O)c1	inactive					inactive		10 µM (active)	2.82 µM (active)	inactive			inactive				inactive			
CC(C)NCC(O)c1ccc2ccccc2c1 (centres undefined)		6.75 µM (active)	12 µM (active)	7.08 µM (active)	3.98 µM (active)		6.75 µM (active)	12.6 µM (active)	2 µM (active)		4.47 µM (active)	8.91 µM (active)	5.01 µM (active)	3.98 µM (active)	7.94 µM (active)	7.57 µM (active)		8.91 µM (active)	8.91 µM (active)	6.75 µM (active)
Cc1ccc(-c2ncc(Cl)cc2-c2ccc(S(C)(=O)=O)cc2)cn1						inactive							11.2 µM (active)							15.1 µM (active)
CCOCCn1c(N2CCCN(C)CC2)nc2ccccc21		7.57 µM (active)			inactive	inactive		inactive		inactive	inactive	inactive	inactive					inactive		7.57 µM (active)
